# The source made the active and inactive calls.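 The calls were made as follows: active = high combined rank on largest and smallest cell-count-weighted shift across three tests, rank score above 45, floors 50 and 25 (some results past the limit were not filed as active); inactive = the rest.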
# Assay: activators of LNCaP cell differentiation, retest, confirmation, side scatter shift, flow cytometry (AID 1069);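 also: LNCaP human prostate cancer cells in low-serum medium with charcoal-stripped FBS; percent of cells with raised granularity gated so DMSO controls show 10%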
# Settings: 4 d, at 100 µM, stronger effect = higher value
row,SMILES,side scatter shift
1,CCOc1ccc(-c2cc(C(=O)NCCCN3CCN(CC)CC3)c3ccccc3n2)cc1,28.2% (active)
2,CCN(CC)CCCNc1oc(-c2cccc(Cl)c2)nc1C#N,21.9% (inactive)
3,CN(C)CCCN1c2ccccc2CCc2ccc(Cl)cc21,20.9% (active)
4,CCc1ccc(-c2nc(CN3CCCC(C(=O)NCCc4ccc(OC)c(OC)c4)C3)c(C)o2)cc1 (stereo unspecified),25% (inactive)
5,COc1ccc(-c2cc(C(=O)NCc3ccc(Cl)cc3)no2)cc1OC,28.5% (inactive)
6,CN1CCN(c2cc3c(c4c2[nH]c2ccccc24)C(=O)CC(C)(C)C3)CC1,16.1% (active)
7,CCN1CCN(CCNC(=O)C2CCN(Cc3nc(-c4ccc(Cl)cc4)oc3C)CC2)CC1,44.7% (active)
8,CC1=C(n2nnc3ccccc32)C(c2ccccc2)C(C#N)=C(N)O1 (stereo unspecified),26% (inactive)
9,O=C(CCN1C(=O)COc2ccccc21)NCCCN1CCN(c2ccc(F)cc2)CC1,45.3% (inactive)
10,COc1ccc2c(c1OC)C(=O)N(C(C)C(=O)O)C2=O (stereo unspecified),17.9% (inactive)
11,Cc1cc(=O)n2nc(N3CCCC3C(=O)NCc3ccccn3)sc2n1 (stereo unspecified),4% (inactive)
12,Cc1oc(-c2ccc(Cl)cc2)nc1CN1CCC(C(=O)NCc2cccnc2)CC1,30% (inactive)
13,O=C(Cc1coc(-c2ccc(F)cc2)n1)N1CCOCC1,9.7% (inactive)
14,Cn1c(C(=O)NCCCN2CCN(c3ccccc3F)CC2)cc2c(=O)[nH]c3ccccc3c21,33.3% (inactive)
15,Cc1ccccc1-c1nc(CN2CCC(C(=O)NCCCN3CC(C)CC(C)C3)CC2)c(C)o1 (stereo unspecified),54.5% (active)
16,Cc1sc(CO)c(Sc2ccccc2)c1C(=O)O,3.4% (inactive)
17,C=CCn1cc(C(=O)N2CCN(C)CC2)c(=O)c2cc(S(=O)(=O)N3CCCC3)ccc21,8.9% (inactive)
18,Cn1c(=O)n(C)c2cc(CN3C(=O)OC(C)(C)C3(C)O)ccc21 (stereo unspecified),7.1% (inactive)
19,CCc1nnc(NC(=O)CSc2nc3ccccc3s2)s1,5.7% (inactive)

row,SMILES,side scatter shift
1,Cn1c(=O)cc(SCC(=O)NCCCN2CCN(c3ccc(F)cc3)CC2)c2ccccc21,46.7% (inactive)
2,N=c1n(CCN2CCCCC2)c2ccccc2n1CC(O)COc1ccccc1 (stereo unspecified),20% (active)
3,Cc1ccc(Cn2ccc(NC(=O)c3cc(-c4ccc(Br)cc4)on3)n2)cc1,23% (inactive)
4,CN1C(=O)c2ccc(S(=O)(=O)c3ccc(C(=O)O)cc3)cc2C1=O,7.2% (inactive)
5,COc1ccc(CC(=O)Nc2ccc(-c3nnc(-c4ccc(C)cc4)o3)cc2)cc1,33.3% (inactive)
6,CCOc1cccc2cc(-c3cn4cc(C)ccc4n3)c(=O)oc12,43.1% (active)
7,COC(=O)c1cc2oc3ccccc3c2n1CC(=O)Nc1ccccc1OC,18.9% (inactive)
8,Cc1ccccc1-c1nc(CN2CCC(C(=O)NCCCN3CCCC3)CC2)c(C)o1,40% (inactive)
9,OCc1nc2ccccc2n1CCCOc1ccccc1,6.7% (inactive)
10,O=C(CCn1c(=O)[nH]c2ccccc2c1=O)NCCCN1CCN(c2cccc(Cl)c2)CC1,35.7% (inactive)
11,CCN(CCNC(=O)C1CCN(Cc2nc(-c3cccc(Cl)c3)oc2C)CC1)c1ccccc1,66.7% (inactive)
12,COc1ccc(CCNC(=O)C2CCN(Cc3nc(-c4ccccc4C)oc3C)CC2)cc1OC,0% (inactive)
13,Cc1ccc(Nc2cc(=O)n(C3CCCCC3)c(=O)[nH]2)cc1C,0% (inactive)
14,COC(=O)c1cc(-c2ccccc2)sc1NC(=O)c1cc(C)on1,70% (inactive)
15,O=C(Nc1ccc2oc(Cc3ccc(Cl)cc3)nc2c1)c1cccnc1,17.6% (inactive)
16,CCOC(=O)c1ccc(NC(=O)Nc2ccc3c4c(cccc24)C(=O)N3CC)cc1,34.3% (inactive)
17,CCOc1ccccc1NC(=O)CCC(=O)O,6.7% (inactive)
18,Cc1ccccc1-c1nc(CN2CCC(C(=O)NCCC3=CCCCC3)CC2)c(C)o1,9.1% (inactive)
19,O=C(NCCCN1CCN(c2ccccc2F)CC1)C1CCN(S(=O)(=O)c2cccs2)CC1,22.7% (inactive)

# Same assay, conditions: 4 d, side scatter shift, at 10 µM, stronger effect = higher value
row,SMILES,side scatter shift [%]
1,CCOc1ccc(-c2cc(C(=O)NCCCN3CCN(CC)CC3)c3ccccc3n2)cc1,73
2,CCN(CC)CCCNc1oc(-c2cccc(Cl)c2)nc1C#N,32.5
3,CN(C)CCCN1c2ccccc2CCc2ccc(Cl)cc21,48.4
4,CCc1ccc(-c2nc(CN3CCCC(C(=O)NCCc4ccc(OC)c(OC)c4)C3)c(C)o2)cc1 (stereo unspecified),17.3
5,COc1ccc(-c2cc(C(=O)NCc3ccc(Cl)cc3)no2)cc1OC,7.15
6,CN1CCN(c2cc3c(c4c2[nH]c2ccccc24)C(=O)CC(C)(C)C3)CC1,56.2
7,CCN1CCN(CCNC(=O)C2CCN(Cc3nc(-c4ccc(Cl)cc4)oc3C)CC2)CC1,28.8
8,CC1=C(n2nnc3ccccc32)C(c2ccccc2)C(C#N)=C(N)O1 (stereo unspecified),6.4
9,O=C(CCN1C(=O)COc2ccccc21)NCCCN1CCN(c2ccc(F)cc2)CC1,7.5
10,COc1ccc2c(c1OC)C(=O)N(C(C)C(=O)O)C2=O (stereo unspecified),5.3
11,Cc1cc(=O)n2nc(N3CCCC3C(=O)NCc3ccccn3)sc2n1 (stereo unspecified),7.1
12,Cc1oc(-c2ccc(Cl)cc2)nc1CN1CCC(C(=O)NCc2cccnc2)CC1,5.8
13,O=C(Cc1coc(-c2ccc(F)cc2)n1)N1CCOCC1,2.15
14,Cn1c(C(=O)NCCCN2CCN(c3ccccc3F)CC2)cc2c(=O)[nH]c3ccccc3c21,11.1
15,Cc1ccccc1-c1nc(CN2CCC(C(=O)NCCCN3CC(C)CC(C)C3)CC2)c(C)o1 (stereo unspecified),78.4
16,Cc1sc(CO)c(Sc2ccccc2)c1C(=O)O,2.85
17,C=CCn1cc(C(=O)N2CCN(C)CC2)c(=O)c2cc(S(=O)(=O)N3CCCC3)ccc21,1.6
18,Cn1c(=O)n(C)c2cc(CN3C(=O)OC(C)(C)C3(C)O)ccc21 (stereo unspecified),2.45
19,CCc1nnc(NC(=O)CSc2nc3ccccc3s2)s1,5

row,SMILES,side scatter shift [%]
1,Cn1c(=O)cc(SCC(=O)NCCCN2CCN(c3ccc(F)cc3)CC2)c2ccccc21,8.35
2,N=c1n(CCN2CCCCC2)c2ccccc2n1CC(O)COc1ccccc1 (stereo unspecified),50.2
3,Cc1ccc(Cn2ccc(NC(=O)c3cc(-c4ccc(Br)cc4)on3)n2)cc1,10.6
4,CN1C(=O)c2ccc(S(=O)(=O)c3ccc(C(=O)O)cc3)cc2C1=O,5.75
5,COc1ccc(CC(=O)Nc2ccc(-c3nnc(-c4ccc(C)cc4)o3)cc2)cc1,6.65
6,CCOc1cccc2cc(-c3cn4cc(C)ccc4n3)c(=O)oc12,2.1
7,COC(=O)c1cc2oc3ccccc3c2n1CC(=O)Nc1ccccc1OC,8.8
8,Cc1ccccc1-c1nc(CN2CCC(C(=O)NCCCN3CCCC3)CC2)c(C)o1,19.4
9,OCc1nc2ccccc2n1CCCOc1ccccc1,5.1
10,O=C(CCn1c(=O)[nH]c2ccccc2c1=O)NCCCN1CCN(c2cccc(Cl)c2)CC1,11.1
11,CCN(CCNC(=O)C1CCN(Cc2nc(-c3cccc(Cl)c3)oc2C)CC1)c1ccccc1,31.2
12,COc1ccc(CCNC(=O)C2CCN(Cc3nc(-c4ccccc4C)oc3C)CC2)cc1OC,20
13,Cc1ccc(Nc2cc(=O)n(C3CCCCC3)c(=O)[nH]2)cc1C,10.6
14,COC(=O)c1cc(-c2ccccc2)sc1NC(=O)c1cc(C)on1,13.2
15,O=C(Nc1ccc2oc(Cc3ccc(Cl)cc3)nc2c1)c1cccnc1,6.7
16,CCOC(=O)c1ccc(NC(=O)Nc2ccc3c4c(cccc24)C(=O)N3CC)cc1,8.75
17,CCOc1ccccc1NC(=O)CCC(=O)O,6.85
18,Cc1ccccc1-c1nc(CN2CCC(C(=O)NCCC3=CCCCC3)CC2)c(C)o1,24.8
19,O=C(NCCCN1CCN(c2ccccc2F)CC1)C1CCN(S(=O)(=O)c2cccs2)CC1,3.7

# — PubChem BioAssay AID1069 (NMMLSC, 2008)
